Assay outcomes from PubChem BioAssay.
Tat transport: inhibitors of E. coli Tat protein transport. inhibition, % at 10 µM. hit rate 0.036% among 340,000. E. coli MC4100 TorA-mCherry Tat export, fluorescence. AID 488895;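 active = mean replicate inhibition at least 50% and at least half of replicates individually reaching 50%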;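 note: exported cargo escapes ClpAP degradation while cytoplasmic cargo is degraded and loses fluorescence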
phage Ecoli inh: E. coli growth loss with phage present | AID 651602 | hit rate 0.26% among 360,000 | inhibition, % at 11.9 µM | growth absorbance; in the data active = inhibition above about 11%
AddAB inh: less growth of phage-infected E. coli with AddAB. E. coli expressing H. pylori AddAB, absorbance growth. inhibition, % at 11.9 µM. hit rate 0.29% among 330,000. AID 435030; in the data active = inhibition above about 12%
E coli growth-1: E. coli growth inhibition | Escherichia coli growth, OD600, 23 h; active compounds read low | OD600 absorbance (test concentration not listed) | hit rate 0.21% among 330,000 | AID 1053175;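 active = OD600 absorbance below the run mean of sample wells minus 3.6 SD, in any replicate, cut at about 0.56 in these data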
E coli growth-2: counter-screen for AddAB inhibitors: E. coli growth inhibition; hit rate 0.27% among 330,000; inhibition, % at 11.9 µM; E. coli V3065 growth, OD600 absorbance, 18 h;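 active = inhibition above the campaign's mean inhibition across all tested compounds plus 3 SD, cut at about 9.9% in these data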;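 note: uninfected addAB+ strain grown without phage in ampicillin broth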
RecBCD conf: growth loss of phage-infected V66 E. coli, RecBCD confirmation screen; AID 651982; E. coli V66 + T4 2- phage, growth OD; shares compounds with phage Ecoli inh; hit rate 45% among 890; inhibition, % at 11.9 µM;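 active = mean inhibition over triplicates exceeding the hit threshold derived in the original primary screen, cut at about 11% in these data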
Ecoli viability: inhibits E. coli viability, flagging RecBCD hits as nonselective. hit rate 29% among 890. shares compounds with phage Ecoli inh. inhibition, % at 11.9 µM. absorbance (OD) growth. AID 651983; in the data active = inhibition above about 20%;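 note: E. coli strain V66 grown with compound alone and no phage infection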
AddAB phage OD: growth loss of phage-infected AddAB E. coli, RecBCD counter-screen; E. coli expressing H. pylori AddAB + T4 phage, OD growth; gene 2 mutant T4, recBCD-deleted host; AID 651984; hit rate 45% among 890; shares compounds with phage Ecoli inh; inhibition, % at 11.9 µM;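 active = mean inhibition above the solvent-only control wells' mean plus 3 SD, cut at about 22% in these data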;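 note: higher means less bacterial growth from phage killing when AddAB is blocked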
A number is an active result. The list is not random: actives were taken first. Their share in the collection is about 0.51%.

How did COC(=O)c1c2[n+](cc3cc(OC)c(OC)cc13)CCc1cc(OC)c(OC)cc1-2 do in these assays?
Tat transport: inactive; phage Ecoli inh: 15.5; AddAB inh: inactive; E coli growth-1: inactive; E coli growth-2: inactive; RecBCD conf: inactive; Ecoli viability: inactive; AddAB phage OD: inactive

Results for COC(=O)C1=C(c2ccc(OC)c(OC)c2)CC2CCC1N2C(=O)NCCNC(C)=O (stereo not given) ?
E coli growth-1: inactive

How did CCN1/C(=C/C=C/C2=[N+](CC)c3ccccc3C2(C)C)C(C)(C)c2ccccc21 do in these assays?
phage Ecoli inh: 25.4; RecBCD conf: 17.9; Ecoli viability: 21.0; AddAB phage OD: 43.4

Results for CC(N)C(=O)NC1C2C(=C(O)CC(O)C2O)C(=O)OC1(C)C(Cl)Cl (stereo not given) ?
Tat transport: 82.3; phage Ecoli inh: 98.7; RecBCD conf: 104.2; Ecoli viability: 106.1; AddAB phage OD: 97.0

How did COC(=O)C1=C(c2ccc(C(C)=O)cc2)CC2CCC1N2C(=O)NC(C)C (stereo not given) do in these assays?
E coli growth-1: inactive

How did COC(=O)C1=C(c2ccc(OCc3ccccc3)cc2)CC2CCC1N2C(=O)NCCN1CCOCC1 (stereo not given) do in these assays?
E coli growth-1: inactive

How did O=[N+]([O-])c1ccc(N(CCO)CCO)c2c1no[n+]2[O-] do in these assays?
phage Ecoli inh: 93.2; RecBCD conf: 84.5; Ecoli viability: 91.5; AddAB phage OD: 100.2

Results for CCOC(=O)[C@]12Cc3cc(Cl)ccc3[C@H]1N(C1CCCCC1)C(=O)c1cc(OC)ccc12 ?
phage Ecoli inh: 11.2; RecBCD conf: inactive; Ecoli viability: inactive; AddAB phage OD: inactive

Results for Oc1c(Cl)cccc1Cc1cc(Cl)cc(Cl)c1O ?
Tat transport: inactive; phage Ecoli inh: 14.5; E coli growth-1: 0.383; RecBCD conf: inactive; Ecoli viability: inactive; AddAB phage OD: inactive

What do the screens show for `CN(C)C1C(=O)C(C(N)=O)=C(O)C2(O)C(=O)C3=C(O)c4c(O)cccc4C(C)(O)C3C(O)C12` (stereo not given)?
Tat transport: 138.0; phage Ecoli inh: 98.9; AddAB inh: inactive; E coli growth-1: 0.064; E coli growth-2: inactive; RecBCD conf: 101.5; Ecoli viability: 104.1; AddAB phage OD: 102.4

Results for COc1ccc(CC2=NCCc3cc(OC)c(OC)cc32)cc1OC ?
phage Ecoli inh: inactive

How did C[C@]12CCC(O)CC1=CCC1C2CC[C@]2(C)C(=O)CCC12 (stereo not given in full) do in these assays?
E coli growth-1: inactive

What do the screens show for `CN(C)c1ccc(C(=O)NN=CC23CC[C@@H](O)CC2(O)CC[C@@H]2[C@@H]3CCC3(C)C(C4=CC(=O)OC4)CCC23O)cc1` (stereo not given in full)?
E coli growth-1: inactive

What do the screens show for `O=C(CSC1c2ccccc2-c2ccccc21)NN=Cc1ccccc1O`?
E coli growth-1: inactive
